Reference: the supplement of paper PMC13380429

These compounds were tested on Vero E6 infected with SARS-CoV-2 (assay: SARS-CoV-2 infection rate relative to infected DMSO; higher = more infection, active = 60 or less). Details: 24 h.
`CCCC(O)C(CC)CO` (stereo not given) [2-ethyl-1,3-hexanediol] (0.833333 µM) was tested, and the SARS-CoV-2 infection rate was 116% (inactive). With `CCC(NC(C)C)C(O)c1ccc(O)c(O)c1` (stereo not given) [isoetharine] (10 µM) the SARS-CoV-2 infection rate was 93% (inactive). With `Cn1c(NC[C@@H](N)Cc2ccccc2)nc(-c2ccncc2)c(-c2ccc3ccccc3c2)c1=O` (10 µM) the SARS-CoV-2 infection rate was 35% (active). With `Nc1ncnc2c1ncn2C1CCCO1` (stereo not given) (10 µM) the SARS-CoV-2 infection rate was 103% (inactive). In the case of `COc1cc(NC(=O)c2cccc(-n3cc(NC(=O)Nc4cccc(C)c4)cn3)c2)cc(OC)c1OC` (10 µM), the SARS-CoV-2 infection rate is reported as 104% (inactive). For `CCN(CC)CCCC(C)Nc1c2ccc(Cl)cc2nc2ccc(OC)cc12` (stereo not given) [mepacrine] (0.833333 µM), the SARS-CoV-2 infection rate was 55.5% (active). With `CN1CCN(c2cccc(Nc3nc4c(-c5ccc(S(C)(=O)=O)cc5)cccn4n3)c2)CC1` (0.833333 µM) the SARS-CoV-2 infection rate was 106% (inactive). With `CC(C)C[C@H](CN)CC(=O)O` (10 µM) the SARS-CoV-2 infection rate was 106% (inactive). In the case of `CC1(C)NC(=O)N(c2ccc([N+](=O)[O-])c(C(F)(F)F)c2)C1=O` [nilutamide] (10 µM), the SARS-CoV-2 infection rate is reported as 108% (inactive). With `OC(CCN1CCCCC1)(c1ccccc1)c1ccccc1` [pridinol] (10 µM) the SARS-CoV-2 infection rate was 108% (inactive). `CCCOc1ccc2[nH]c(NC(=O)OC)nc2c1` [oxibendazole] (10 µM) was tested, and the SARS-CoV-2 infection rate was 118% (inactive). `Cc1onc(-c2ccccc2)c1C(=O)N[C@@H]1C(=O)N2[C@@H]1SC(C)(C)[C@@H]2C(=O)O` [oxacillin] (10 µM) was tested, and the SARS-CoV-2 infection rate was 110% (inactive). For `CCCN1CCC[C@@H]2Cc3nc(N)ncc3C[C@H]21` [quinelorane] (10 µM), the SARS-CoV-2 infection rate was 106% (inactive). With `CC(=O)OCC(=O)NCCCOc1cccc(CN2CCCCC2)c1` [roxatidine-acetate] (10 µM) the SARS-CoV-2 infection rate was 110% (inactive). With `O=C(CCCl)NCCc1ccccc1` [fenaclon] (10 µM) the SARS-CoV-2 infection rate was 102% (inactive). In the case of `C[C@H]1C[C@@H]2[C@H]([C@@H](O)C[C@@]3(C)[C@H]2CC[C@]3(O)C(=O)COC(=O)CCC(=O)O)[C@@]2(C)C=CC(=O)C=C12` [methylprednisolone-sodium-succinate] (10 µM), the SARS-CoV-2 infection rate is reported as 102% (inactive). `N=C(N)c1ccc(-c2ccc(-c3ccc(C(=N)N)cc3)o2)cc1` [furamidine] (10 µM) was tested, and the SARS-CoV-2 infection rate was 98% (inactive). For `CC(CNS(=O)(=O)C(C)C)c1ccc(-c2ccc(C#N)cc2)cc1` (stereo not given) (10 µM), the SARS-CoV-2 infection rate was 114% (inactive). For `COc1cc2c(cc1OC)[C@@H]1Cc3ccc(OC)c(OC)c3CN1CC2` [rotundine] (10 µM), the SARS-CoV-2 infection rate was 110% (inactive). `COc1ccc2[nH]cc(CCNC(C)=O)c2c1` [melatonin] (10 µM) was tested, and the SARS-CoV-2 infection rate was 105% (inactive). For `Cc1cc(OCC(=O)O)cc(C)c1Cc1ccc(O)c(C(C)C)c1` [sobetirome] (10 µM), the SARS-CoV-2 infection rate was 103% (inactive). `O=c1ccn([C@@H]2O[C@H](CO)[C@@H](O)[C@H]2O)c(=O)[nH]1` [uridine] (10 µM) was tested, and the SARS-CoV-2 infection rate was 96.5% (inactive). With `COc1ccc(C2(O)CCC(N3CC[C@@H](NC(=O)CNC(=O)c4cccc(C(F)(F)F)c4)C3)CC2)cn1` (stereo not given in full) (10 µM) the SARS-CoV-2 infection rate was 105% (inactive). `c1cnc(N2CCN(Cc3ccc4c(c3)OCO4)CC2)nc1` [piribedil] (10 µM) was tested, and the SARS-CoV-2 infection rate was 98.5% (inactive). With `Cc1noc(C)c1-c1ccc(-c2cc(C(N)=O)c(NC(N)=O)s2)c(O[C@H]2CCNC2)c1` (10 µM) the SARS-CoV-2 infection rate was 104% (inactive). In the case of `COCC(=O)O[C@]1(CCN(C)CCCc2nc3ccccc3[nH]2)CCc2cc(F)ccc2[C@@H]1C(C)C` [mibefradil] (10 µM), the SARS-CoV-2 infection rate is reported as 17.5% (active). In the case of `O=C1CCc2ccc(OCCCCN3CCN(c4cccc(Cl)c4Cl)CC3)cc2N1` [aripiprazole] (10 µM), the SARS-CoV-2 infection rate is reported as 103% (inactive). With `Cc1sc(C)c(C(=O)NC2(c3ccc(C(=O)O)cc3)CC2)c1Cc1ccc(C(F)(F)F)cc1` (10 µM) the SARS-CoV-2 infection rate was 108% (inactive). With `C=C1CC/C=C(\C)CC[C@@H]2[C@@H]1CC2(C)C` [g-caryophyllene] (10 µM) the SARS-CoV-2 infection rate was 95% (inactive). For `O=C(O)Cc1ccc(OCc2ccccc2)c(Cl)c1` [benzofenac] (10 µM), the SARS-CoV-2 infection rate was 106% (inactive). In the case of `CC(N)Cc1c[nH]c2ccc(OCc3cccs3)cc12` (stereo not given) (10 µM), the SARS-CoV-2 infection rate is reported as 90% (inactive). With `CCc1nc2c(C)nc(C)cc2n1-c1ccc(CCNC(=O)NS(=O)(=O)c2ccc(C)cc2)cc1` [grapiprant] (10 µM) the SARS-CoV-2 infection rate was 93.5% (inactive). For `CC(C)(C)C(=O)/C(=N/c1ccc(Cl)cc1)NNc1ccc(Cl)cc1` (10 µM), the SARS-CoV-2 infection rate was 114% (inactive). `CCCCCCCC/C=C/CCCCCCCC(=O)OC[C@H]1O[C@@H](n2ccc(N)nc2=O)C(F)(F)[C@@H]1O` [gemcitabine-elaidate] (0.833333 µM) was tested, and the SARS-CoV-2 infection rate was 112% (inactive). In the case of `CCC(C)CCCC(=O)N[C@@H](CCN)C(=O)N[C@H](C(=O)N[C@@H](CCN)C(=O)N[C@H]1CCNC(=O)[C@H]([C@@H](C)O)NC(=O)[C@H](CCN)NC(=O)[C@H](CCN)NC(=O)[C@H](CC(C)C)NC(=O)[C@@H](CC(C)C)NC(=O)[C@H](CCN)NC1=O)[C@@H](C)O` (stereo not given in full) [colistin] (10 µM), the SARS-CoV-2 infection rate is reported as 96.2% (inactive). In the case of `CC(=O)Nc1ccc(C(=O)O)cc1` [acedoben] (10 µM), the SARS-CoV-2 infection rate is reported as 102% (inactive). With `COc1cc2ncnc(Nc3ccc(F)c(Cl)c3)c2cc1OCCCN1CCOCC1` [gefitinib] (10 µM) the SARS-CoV-2 infection rate was 112% (inactive). `C/C(=C\c1csc(C)n1)[C@@H]1C[C@@H]2O[C@]2(C)CCC[C@H](C)[C@H](O)[C@@H](C)C(=O)C(C)(C)[C@@H](O)CC(=O)N1` [ixabepilone] (10 µM) was tested, and the SARS-CoV-2 infection rate was 108% (inactive). For `O=C(Nc1ccc(S(=O)(=O)C(F)(F)F)cc1)C1=CCN(c2ncccc2C(F)(F)F)CC1` (10 µM), the SARS-CoV-2 infection rate was 108% (inactive). For `CC(=O)NCCCS(=O)(=O)O` [acamprosate] (10 µM), the SARS-CoV-2 infection rate was 102% (inactive).
